Compound activity (PubChem)
TRPV1 PAM = HTS Assay for Compounds that Act as Potentiators of the Vanilloid Receptor 1; TRPV1-expressing cells, Fluo-8 calcium influx, capsaicin EC20 potentiation; actives 0.02% (n = 320,000); potentiation, % at 8.33 µM; Transient receptor potential cation channel subfamily V member 1 (Homo sapiens), Q8NER1; in the data active = potentiation above about 80%; inconclusive = between about 30% and that limit; note: 0% is about no effect
Target sequence (Q8NER1 whole entry, looked up): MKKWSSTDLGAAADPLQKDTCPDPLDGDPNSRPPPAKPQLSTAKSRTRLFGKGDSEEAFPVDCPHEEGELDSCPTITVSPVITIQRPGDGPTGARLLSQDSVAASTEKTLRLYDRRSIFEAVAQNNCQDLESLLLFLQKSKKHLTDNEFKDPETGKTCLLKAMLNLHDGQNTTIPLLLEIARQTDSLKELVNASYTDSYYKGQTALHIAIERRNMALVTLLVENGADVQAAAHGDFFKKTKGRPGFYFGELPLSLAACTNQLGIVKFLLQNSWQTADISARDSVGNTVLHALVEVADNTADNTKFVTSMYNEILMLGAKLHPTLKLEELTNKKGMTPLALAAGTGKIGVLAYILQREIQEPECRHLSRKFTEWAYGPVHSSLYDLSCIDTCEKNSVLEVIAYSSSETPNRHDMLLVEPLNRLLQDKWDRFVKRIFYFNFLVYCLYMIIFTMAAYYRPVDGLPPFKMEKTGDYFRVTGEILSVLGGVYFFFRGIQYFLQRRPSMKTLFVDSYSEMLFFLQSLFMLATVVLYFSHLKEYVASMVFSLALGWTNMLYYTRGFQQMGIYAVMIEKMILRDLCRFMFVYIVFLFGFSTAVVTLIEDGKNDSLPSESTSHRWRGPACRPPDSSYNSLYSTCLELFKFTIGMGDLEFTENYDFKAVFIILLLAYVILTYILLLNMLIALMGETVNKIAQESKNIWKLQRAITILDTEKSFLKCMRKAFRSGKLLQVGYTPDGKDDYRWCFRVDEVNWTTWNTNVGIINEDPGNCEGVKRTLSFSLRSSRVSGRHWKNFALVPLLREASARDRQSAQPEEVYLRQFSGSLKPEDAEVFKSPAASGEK
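Fluo-8 calcium influx in TRPV1-expressing cells, kinetic read (ex 480/em 520 nm). Compound added and read 3 min for agonist activity, followed by capsaicin at EC20 final and 2 min further read for enhancement.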
TRPV1 ag = HTS Assay for Compounds that Act as Agonists of the Vanilloid Receptor 1. Transient receptor potential cation channel subfamily V member 1 (Homo sapiens), Q8NER1. TRPV1-expressing cells, Fluo-8 calcium influx, agonist mode. activation, % at 8.33 µM. actives 0.19% (n = 320,000). AID 540275, 2011; in the data active = activation above about 80%; inconclusive = between about 30% and that limit; note: 0% is about no effect
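TRPV1-expressing cells were cultured overnight at 35.5C and loaded with Fluo-8 calcium dye for 40 to 90 min at room temperature. After a 10 s baseline, compound was added and calcium influx was read kinetically for 3 min (ex 480/em 520 nm).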
KCNH2 3.1 block = qHTS for Inhibitors of KCHN2 3.1: Mutant qHTS | U2OS KCNH2 3.1, thallium flux FluxOr; stronger effect = lower value | activity change, % (tested at about 1.8 µM) | actives 0.95% (n = 340,000);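 active = maximum activity change below -70%; inconclusive = maximum activity change from -70% to -50%; inactive = maximum activity change above -50%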;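 note: thallium influx rate constant from kinetic fluorescence after stimulation buffer; % is set by controls: 0 for no effect and ±100 for the full control effect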
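Channel expression came from 3.1 mutant virus (1.77 x 10^8 /mL) applied to suspended U2OS cells for 4 h. Flux was tracked with FluxOr dye plus Red40 quencher, and kinetic rate constants normalized to controls.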
hERG WT inh = qHTS for Inhibitors of KCHN2 3.1: Wildtype qHTS | actives 0.37% (n = 340,000) | U2OS, BacMam KCNH2, thallium flux FluxOr; stronger effect = lower value | activity change, % at 1.84 µM;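 active = maximum activity change below -70%; inconclusive = maximum activity change between -70% and -50%; inactive = maximum activity change above -50%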; note: % is set by controls: 0 for no effect and ±100 for the full control effect
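U2OS cells were transduced with wild-type KCNH2 virus (2.03 x 10^8 / mL) for 4 h at room temperature, then cultured overnight at 37 C. Thallium flux was read with FluxOr dye. Rate constants were normalized to DMSO controls.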
* = called active by the depositor; ? = inconclusive; · = no result shown; + = active, no number. Rows were chosen to be rich in hits. Some 1.3% of all compounds tested hit in one or more screens of this group.

SMILES	TRPV1 PAM	TRPV1 ag	KCNH2 3.1 block	hERG WT inh
Cc1ccc(OCC(=O)N2CCN(c3nnc(-c4ccccc4)c4ccccc34)CC2)cc1	-5	15	-70*	-16
CC1=C(C(=O)N(C)C)CC(CC(=O)NC2CCCCC2)C(=O)N1Cc1ccccc1 (stereo unspecified)	·	·	0	4
Cc1c(-c2ccccc2)cnc2c(C)cccc12	·	·	4	-2
O=C(CCCOc1ccc(Cl)cc1Cl)N/N=C/c1ccc(Cl)cc1	-3	20	8	0
COC(=O)c1ccc2c(=O)n(Cc3ccco3)c(SCC(=O)Nc3ccc(C)c(Cl)c3)nc2c1	-31	7	-75*	-18
CCN1CCN(c2oc(COc3ccc(Cl)cc3)nc2C#N)CC1	14	-3	-83*	22
O=C(c1cc(F)ccc1F)N1CCC(N2CCC(C(=O)N3CCCC3)CC2)CC1	-8	0	3	6
Cc1cccc(NS(=O)(=O)c2ccc(C)c(C(=O)N(C)C3CCN(C)CC3)c2)c1	-1	0	-3	3
COc1ccc(S(=O)(=O)N2CCCCC2)cc1NC(=O)c1ccc(CS(C)(=O)=O)cc1	6	-3	32	-20
Cc1nn2c(N3CCN(CCO)CC3)c3c(nc2c1-c1ccccc1)CCCC3	-18	?	-94*	2
O=C(NCC(=O)N1CCCCC1)c1sc2ccccc2c1Cl	-21	?	24	3
Cc1c(C(=O)Nc2cccc(Cl)c2)c2ccccn2c1CCc1ccncc1	0	-3	-74*	0
COc1ccc(/C=C/C2=CCN(Cc3ccc(OC)cc3)CC2)cc1	-2	2	-79*	-33
CCCN(CCC)CCCNC(=S)Nc1ccc2nc(N3CCN(CC)CC3)cc(C)c2c1	3	-4	14	-6
O=C(Nc1ccccc1N1CCOCC1)c1ccc(Cl)nc1	3	-2	-105*	2
CC(=O)Nc1ccc(Nc2nc(C)nc3c2oc2ccccc23)cc1	?	2	10	-11
COC(=O)c1cccc(NC(=S)NCc2ccc(Cl)cc2)c1	6	82*	1	8
Cc1cccc(NS(=O)(=O)c2cc3c4c(c2)CC(=O)N4CCC3)c1C	-11	14	-7	-1
CC(C)CCNC(=O)C1CCN(Cc2cccc(OCc3ccccc3)c2)CC1	27	92*	3	-14
S=C(NCc1ccc(Cl)cc1)Nc1ccc(Cl)cc1Cl	-3	?	-4	-5
CCCCn1c(=N)n(CCOc2ccc(C)cc2)c2ccccc21	-4	3	-111*	-128*
Cc1ccc(OCC(=O)Nc2ccccc2N2CCCC2)c(C)c1	-9	?	-11	+
O=C(CNc1cccc([N+](=O)[O-])c1)N1CCN(S(=O)(=O)c2ccc(Cl)cc2)CC1	3	1	-4	-12
COc1ccc(C(=O)Nc2ccc(C(=O)Nc3nccs3)cc2)cc1[N+](=O)[O-]	-2	4	?	-93*
O=C(Nc1cccc(S(=O)(=O)N2CCOCC2)c1)c1cccc(S(=O)(=O)N2CCCCC2)c1	-20	16	-5	9
SMILES	TRPV1 PAM	TRPV1 ag	KCNH2 3.1 block	hERG WT inh
CCc1ccc(NC(=O)C(=O)NCCN2CCN(Cc3ccc([N+](=O)[O-])cc3)CC2)cc1	-3	1	-106*	-91*
CC(C)c1ccc(NC(=O)N2CCC(c3nc4ccccc4o3)CC2)cc1	-16	97*	-13	-3
CC(NS(=O)(=O)c1ccc2[nH]c(=O)[nH]c2c1)c1ccc(F)cc1 (stereo unspecified)	·	·	-2	0
CCN(CC)Cc1ccc(NC(=O)c2sc3cc(Cl)ccc3c2Cl)cc1	-1	8	-95*	6
COc1ccc(S(=O)(=O)N2CCCCCC2)cc1C(=O)N1CCN(c2ccccc2O)CC1	-6	2	-8	13
CCN1CCN(CCNC(=O)Nc2ccc([N+](=O)[O-])cc2)CC1	3	-3	-15	-10
OC(COC(c1ccc(Cl)cc1)c1ccc(Cl)cc1)CN1CCCC1 (stereo unspecified)	22	2	-112*	-140*
CCc1ccc(N2CC(C(=O)OCC(=O)c3c(N)n(CC(C)C)c(=O)n(C)c3=O)CC2=O)cc1 (stereo unspecified)	1	4	-7	14
Cn1c(=O)c2[nH]c(SCc3cccnc3)nc2n(C)c1=S	·	·	11	1
Cn1ncc(Br)c1NC(=O)Nc1ccc(Cl)cc1	?	-2	-2	-12
O=C(CN1CCN(Cc2ccccc2)CC1)NNC(=O)c1ccccc1	2	-4	-2	-4
O=C(NC1CCCCCCC1)c1ccc(Br)o1	-3	?	-199*	-11
CCC(CC)C(=O)Nc1cccc(SC)c1	-3	-2	·	·
CCOC(=O)C1(CCOc2ccccc2)CCN(Cc2ccc(NC(C)=O)cc2)CC1	-1	5	?	2
O=C(O)c1ccc2nc(-c3cc4cccc(O)c4oc3=O)[nH]c2c1	13	-4	·	·
Cc1cccc(-n2cc(-c3ccc([N+](=O)[O-])cc3)[nH]c2=S)c1	-9	13	?	-70*
CC(C)(C)c1ccc(C(=O)NNC(=O)C2CCCCC2)cc1	-17	90*	-8	1
O=C(CCN1C(=O)c2ccccc2S1(=O)=O)Nc1ccc(Cl)cc1	15	-11	-84*	5
COc1ccc(CNCCCn2cnc(C(=O)Nc3ccc(C)c(C)c3)n2)cc1	·	·	-86*	4
COc1ccc(CN2CCC(n3nccc3NC(=O)CCc3ccccc3)CC2)c(C)c1C	-4	6	-81*	0
CCOc1ccc(NC(=O)CN(c2ccc(OC)c(OC)c2)S(=O)(=O)c2ccc(C)cc2)cc1	2	0	-5	0
CN1CCC(N(C)C(=O)c2ccc(Cl)c(S(=O)(=O)N3CCc4ccccc43)c2)CC1	·	·	19	46
O=C(NCc1ccccn1)c1ccccc1OCc1ccccc1Cl	·	·	5	7
Cc1nn(-c2ccccc2)nc1C(=O)NN	?	6	-37	1
